Only some compounds are listed: those with a hit (about 6.5% of all), similar ones and a draw of the others.
Vaccinia Venus: inhibitors of vaccinia virus (Venus reporter); Vaccinia virus Venus reporter expression, fluorescence; Potency, µM (highest dose often 36.5 µM), for inactives: at the highest dose activity change, negative = inhibition, most hits filed as inhibitors; 0.46% of 330,000 active; AID 720580; calls by dose curve; tested in A549 cells; further: potency means the concentration at half of the fitted maximal effect; nearly all actives have a fitted effect of over 30% in size
Lassa entry inh: blocks Lassa virus binding to or entry into cells | Potency, µM (doses to about 37.9 µM), for inactives: top-dose activity change, negative = inhibition, hits mostly inhibitors | AID 540256 | Lassa virus pseudotype entry inhibition, cell reporter | 1.2% of 300,000 active; calls by dose curve; tested in HEK293 cells; further: potency means the concentration at half of the fitted maximal effect; nearly all actives have a fitted effect of over 50% in size
MARV entry inh: blocks Marburg virus binding to or entry into cells. Potency, µM (series often up to 37.8 µM), for the others: at the top dose activity change, negative = inhibition, hits mostly inhibitors. 1.8% of 300,000 active. Marburg virus pseudotyped entry inhibition, cell reporter. AID 540276; calls by dose curve; tested in HEK293 cells; further: potency means the concentration at half of the fitted maximal effect
HCMV antiviral: human cytomegalovirus inhibition; HFF cells, HCMV-luciferase reporter, 72 h; stronger effect = lower value; activity change, negative = inhibition, % at 57.5 µM; 4.5% of 410,000 active; AID 1259415; in the data active means activity change below about -60%; inconclusive means no clear call, values can overlap the other calls; inactive means above about -39%
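Two-dose cell screen: HFF monolayers treated with compounds and infected with luciferase-expressing HCMV at 1 PFU/cell, 72 h at 37C, then lysed for luciferase measurement.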
FMDV inh: antivirals against foot and mouth disease virus; FMDV antiviral cell-based qHTS; Potency, µM (top dose mostly 57.9 µM), without a hit: at the top dose activity change, negative = inhibition, hits mostly inhibitors; 1.2% of 410,000 active; calls by dose curve; tested in HEK293T cells; further: read-out not given here; potency means the concentration at half of the fitted maximal effect; nearly all actives have a fitted effect of over 45% in size
Vaccinia mCherry: vaccinia inhibition (mCherry reporter) | Vaccinia virus mCherry reporter infection, fluorescence | Potency, µM (highest dose often 36.5 µM), without a hit: at the top dose activity change, negative = inhibition, actives largely listed as inhibitors | 0.63% of 310,000 active | AID 720579; calls by dose curve; tested in A549 cells; further: potency means the concentration at half of the fitted maximal effect; nearly all actives have a fitted effect of over 35% in size
Starred values were filed as active, the others as inactive; i = inactive; ? = inconclusive; . = no result shown; + = active, no number; [ ] = another dose, or the depositor's remark. On the % scale 0 is the no-effect control and ±100 the full control effect.

SMILES	Vaccinia Venus	Lassa entry inh	MARV entry inh	HCMV antiviral	FMDV inh	Vaccinia mCherry
COc1ccccc1CCNC(=O)c1cc(COc2cccc(C(F)(F)F)c2)on1	.	.	.	+	0%	.
COC(=O)N[C@@H](C=Cc1ccco1)[C@]1(C(=O)OC)CCCC1=O	.	.	3%[14.2 µM]	.	.	.
COc1ccccc1-c1nnc(C2CCN(C(=O)c3cccc(C)c3)CC2)o1	-10%	3%[46.1 µM]	4%[46.1 µM]	-65*	11%	-14%
CC(=O)Nc1ccc(OS(=O)(=O)c2ccc(Cl)cc2)cc1	-16%	0%	-2%[46.1 µM]	-5	20%	-6%
COc1ccc(-c2ccc(CNc3ccc4[nH]c(=O)[nH]c4c3)o2)cc1Cl	-15%	6%[46.1 µM]	?	-12	-14%	-6%
COc1ccc(C(=O)CCC(=O)NCCc2c[nH]c3ccccc23)cc1	-10%	-23%[46.1 µM]	8%[46.1 µM]	-104*	-18%	-12%
c1ccc(C[n+]2cccc(-c3ccccc3)c2)cc1	-25%	?	-4%	-72*	-28%	?
O=C(Nc1ccc(-c2cn3c(n2)SCC3)cc1)c1ccc2ccccc2n1	-16%	?	?	10	25µM*	-11%
O=C(C1CCC1)N1CCc2cc(S(=O)(=O)NCCN3CCN(c4ccccc4F)CC3)ccc21	?	16µM*	13µM*	-27	-22%	?
CCOC(=O)c1c(O)c2cc(Cl)ccc2n(CC)c1=O	-4%	-1%	-6%[46.1 µM]	-8	7%	?
Cc1ccc(Nc2nc(N)c([N+](=O)[O-])c(N3CCC(C)CC3)n2)cc1C	-6%	-1%	14µM*	-11	-17%	-4%
Cc1nn(-c2cccc([N+](=O)[O-])c2)c(N)c1-c1ccccc1	2%	-2%[46.1 µM]	?	-61*	20%	i
Cn1c(=O)c2c(-c3cccc(Br)c3)n(CCO)cc2n(C)c1=O	-5%	14%[46.1 µM]	2%[46.1 µM]	-12	?	-10%
Cc1ccc(C)c(OCC(=O)N/N=C/c2ccc(N3CCOCC3)cc2)c1	-5%	.	.	6	?	i
Cc1nc(C(=O)NNC(=O)c2c(-c3c(Cl)cccc3Cl)noc2C)cs1	?	?	1.6µM*	?	?	?
OC1(c2cccc(C(F)(F)F)c2)CCN(c2ncnc3c2[nH]c2ccccc23)CC1	?	15%	?	-9	28µM*	?
CC12CCC(O)CC1CCC1C2CCC2(C)C(C3=CC(=O)OC3)CCC12O (stereo unspecified)	0.89µM*	0.45µM*	0.28µM*	-99*	?	?
[O-][N+](=NC1C=Cc2ccccc21)C1C=Cc2ccccc21 (stereo unspecified)	7%	.	.	.	.	?
CCCN1CNc2c(c(=O)[nH]c(=S)n2CCc2ccc(OCC)c(OCC)c2)C1	-20%	.	.	.	.	i
Cc1nc2ccc3nc(NC(=O)c4ccc(S(=O)(=O)N5CCOCC5)cc4)sc3c2s1	-4%	14%[14.3 µM]	-12%	9	12%	-8%
COc1ccccc1C1CN(Cc2cccn2-c2ncccn2)Cc2ccccc2O1 (stereo unspecified)	9%	.	.	.	-19%	0%
COc1ccc(-c2[nH]c(-c3ccc(Cl)cc3)nc2SCC(=O)Nc2nccs2)cc1	-22%	5%	13%	-79*	-29%	1%
COc1ccc(Cl)cc1NC(=O)CN1C(=O)COc2ccc(S(=O)(=O)NC3CCCC3)cc21	6%	-1%[46.1 µM]	.	2	1%	-9%
Cc1nc(-c2ccc(C(=O)Nc3cccc(F)c3)cc2)cs1	-5%	?	5µM*	24	?	0%
Cc1ccc(SCCC(=O)NCCSCc2ccco2)cc1	-16%	14%[46.1 µM]	-25%[46.1 µM]	-100*	-5%	-11%
SMILES	Vaccinia Venus	Lassa entry inh	MARV entry inh	HCMV antiviral	FMDV inh	Vaccinia mCherry
Cc1cccc2sc(N(CCCN(C)C)C(=O)CCc3ccccc3)nc12	?	?	?	-72*	-12%	?
N=c1n(CC(=O)c2ccc([N+](=O)[O-])cc2)c2ccccc2n1Cc1ccccc1	-13%	?	?	-83*	-15%	i
C=C(C)CN1CCN(S(=O)(=O)c2ccc(C)c(N(C)S(=O)(=O)c3ccc(C)cc3)c2C)CC1	-19%	?	?	-73*	-26%	-23%
O=C(Nc1ccc(CN2CCOCC2)cc1)c1ccc(-c2cc(Cl)ccc2Cl)o1	?	-30%	?	?	28µM*	?
CCCCN(CC)CCCNC(=O)c1cc2c(=O)n(CC)c3ccccc3c2s1	?	-2%	11µM*	169	-7%	-10%
CN(C)CCC1(c2ccc(Cl)cc2)Cc2ccccc2C(=O)O1 (stereo unspecified)	.	.	.	.	-8%	.
Brc1ccc(-c2nc(-c3ccccn3)no2)o1	-25%	8.9µM*	7.9µM*	-6	-59%	i
CCOP(=O)(OCC)c1nc(-c2ccccc2Cl)oc1N1CCOCC1	-1%	2%	?	-3	-2%	i
CCC1C(=O)NCCN1Cc1ccc2c(c1)CN(Cc1cccn1-c1ccc(Cl)cn1)CCO2 (stereo unspecified)	-4%	.	.	.	-8%	-20%
NC1=NC(=O)/C(=C\c2ccc(-c3ccccc3[N+](=O)[O-])o2)S1	-2%	.	.	.	.	i
CCn1c(=O)[nH]c2cc(C(=O)N3CCN(c4ccccc4)CC3)ccc2c1=O	.	-6%	11%	113	12%	.
COCCNC(=O)CSc1nnc2[nH]c(=O)cc(C)n12	1%	10%[46.1 µM]	.	16	-15%	-9%
N#Cc1cc(C(=O)c2cc(Cl)ccc2O)cn(-c2ccccc2)c1=O	-15%	-4%	-17%	-1	-20%	i
CCCN(C(=O)c1sc2nc3n(c(=O)c2c1C)CCCC3)c1ccccc1C	14%	14%[46.1 µM]	.	-102*	-23%	?
O=C(NCCCc1nc2ccccc2n1Cc1ccc(Cl)cc1)c1ccco1	-10%	0%[46.1 µM]	-10%[46.1 µM]	-32	?	-12%
COc1ccc(S(=O)(=O)Nc2ccc(Cc3ccncc3)cc2)cc1OC	-30%	?	1.4µM*	-65*	-17%	?
O=P1(Oc2ccccc2)OCCCS1 (stereo unspecified)	.	.	.	22	35µM*	.
COc1ccccc1/C=C/C(=O)NC(=S)NCC1CCCO1 (stereo unspecified)	-9%	?	4%[46.1 µM]	-62*	-24%	-7%
COC(=O)[C@H]1CC(=O)N[C@@H]1c1ccc(OC(C)C)c(OC)c1	.	.	.	-3	.	.
CCOC(=O)COc1ccc(C2C(C(=O)OC)=C(C)NC3=C2C(=O)c2ccccc23)cc1Cl (stereo unspecified)	3%	4%[46.1 µM]	3%[46.1 µM]	-102*	-14%	-9%
O=C(CCC(=O)N1CCN(c2ccccc2F)CC1)N1CCN(c2ccc(F)cc2)CC1	-18%	?	-2%	-62*	22µM*	-13%
CC1(C(=O)N/N=C/c2ccc([N+](=O)[O-])o2)CC1(Br)Br (stereo unspecified)	6.3µM*	13µM*	?	-60*	-20%	?
Cc1cc(C)c(/C=C/c2onc(C)c2S(=O)(=O)N2CCC(C(=O)N(C)Cc3ccccc3)CC2)c(C)c1	-10%[7.34 µM]	?	.	68	-14%	-12%[7.34 µM]

High-throughput results as filed in PubChem BioAssay.
